High-throughput results deposited in PubChem by several laboratories.
BJeLR lethal – kills HRASV12-expressing BJeLR cells. BJeLR (HRASV12) viability, CellTiter-Glo ATP luminescence, 48 h. 0.17% of 300,000 active. AID 1554. inhibition, % (concentration not given with the values); in the data active = inhibition above about 50%
RN4220 kill – S. aureus RN4220 growth inhibition. OD600, 16 h. 0.33% of 330,000 active. inhibition, % (no concentration beside the values); in the data active = inhibition above about 85%
PfHsp40 rescue – rescue of PfHsp40-mediated yeast toxicity; S. cerevisiae expressing PfHsp40, growth rescue, ATP luminescence; growth rescue, % at 12.5 µM; 0.68% of 340,000 active; AID 504582; in the data active = growth rescue above about 28%, passing the limit was not always enough;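 note: yeast W303a lacking pdr1 and pdr3 grown in galactose medium; growth measured after three days at 30 °C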
CCHF vOTU inh – CCHFV vOTU protease inhibition | inhibition, % at 11.5 µM | Pep-AMC fluorescence | 0.55% of 370,000 active; in the data active = inhibition above about 30%
ugtP null kill – growth inhibition of S. aureus ugtP deletion strain | S. aureus RN4220 ugtP deletion, OD600 growth, 16 h | growth inhibition, % (concentration not given with the values) | 0.54% of 330,000 active; in the data active = growth inhibition above about 68%
Each line names hits and unclear results; the compound was inactive in the other large screens. Compounds with a hit are over-represented: about 1.6% of the library has one in this group of screens.

Cc1cccc(C(=O)c2cnc3ccccc3c2-c2ccccc2)c1	ugtP null kill 88
Oc1ccc2c3c1O[C@H]1c4oc5ccccc5c4C[C@@]4(O)[C@@H](C2)N(CC2CC2)CC[C@]314	PfHsp40 rescue 34 (no result: RN4220 kill, ugtP null kill)
Cc1cc(/C=C2\SC(=S)N(C)C2=O)c(C)n1-c1ccc(O)cc1	PfHsp40 rescue 450
CCC(C)c1ccc(C(C)NC(=S)NC2CCCCC2)cc1 (stereo not drawn)	none (no result: RN4220 kill, ugtP null kill)
COc1cc(C(=O)NN=Cc2ccc(OC(=O)c3ccccc3Cl)cc2)ccc1O	none (no result: BJeLR lethal, PfHsp40 rescue, CCHF vOTU inh)
COc1ccc2nc(NC3=NCCN3)sc2c1	PfHsp40 rescue 126 (no result: RN4220 kill, ugtP null kill)
Oc1cc2c(cc1C(c1ccc(Cl)c(Cl)c1)N1CCCC1)OCO2 (stereo not drawn)	ugtP null kill 87
COc1ccc(C(=NO)c2nccc3cc(OC)c(OC)cc23)cc1OC	none (no result: BJeLR lethal, PfHsp40 rescue, CCHF vOTU inh)
O=c1[nH]c(=O)n(C2OC(CO)C(O)C(O)C2O)cc1F (stereo not drawn)	none (no result: BJeLR lethal, RN4220 kill, PfHsp40 rescue, ugtP null kill)
CC(C)(C)c1ccc(-n2nc(C#N)c(Cl)cc2=O)cc1	BJeLR lethal 56, PfHsp40 rescue 146
CCOc1ccc(NS(=O)(=O)c2cc(NC(=O)c3ccc(C)cc3)ccc2Cl)cc1	ugtP null kill 85
CCOc1ccccc1NC(=O)CC1Nc2cc(C)c(C)cc2NC1=O (stereo not drawn)	PfHsp40 rescue 49.3
O=C(NN=Cc1cccc(Cl)c1)c1c(O)c2c([nH]c1=O)CCCC2	none (no result: BJeLR lethal, PfHsp40 rescue, CCHF vOTU inh)
O=S(=O)(N1CCCCC1)n1nnc2ccccc21	PfHsp40 rescue 39
CC(SCc1ccccc1)C(=O)Nc1ccc(F)cc1 (stereo not drawn)	none
CC(C)CC(=O)NC(=S)Nc1ccc(NC(=O)c2ccco2)cc1	ugtP null kill 89
N#CCCN(C(=O)Nc1ccc(Cl)cc1)c1ccccc1	none
COC(=O)C1NC(C(NC(=O)COc2ccccc2)C(=O)NCc2ccsc2)SC1(C)C (stereo not drawn)	none (no result: BJeLR lethal, PfHsp40 rescue, CCHF vOTU inh)
O=C1NC(=S)/C(=C\c2ccc(-c3ccccc3Cl)o2)S1	RN4220 kill 97.1, ugtP null kill 95.2
COc1ccc2nc(N3C(=O)CNC3=S)sc2c1	PfHsp40 rescue 32 (no result: RN4220 kill, ugtP null kill)
COc1cccc(C(=O)Nc2nnc(-c3ccc(F)cc3)o2)c1	none
CC(=O)OCC(=O)[C@@]1(O)CCC2C3CCC4=CC(=O)C=C[C@]4(C)[C@@]3(Cl)C(Cl)C[C@@]21C (stereo partly drawn)	none (no result: BJeLR lethal, PfHsp40 rescue, CCHF vOTU inh)
O=S(=O)(N1CCCCC1)n1nnc2cc3ccccc3cc21	none (no result: BJeLR lethal, RN4220 kill, PfHsp40 rescue, ugtP null kill)
O=C(O)c1ccccc1NN=Cc1cc(Br)cc(Br)c1O	none (no result: BJeLR lethal, PfHsp40 rescue, CCHF vOTU inh)
O=C(Nc1ccc(OC(F)(F)F)cc1)Nc1cccc([N+](=O)[O-])c1	RN4220 kill 100.0, ugtP null kill 99.7
CC(NC(=O)c1nc[nH]c1C(=O)NC(Cc1ccccc1)C(=O)OC(C)(C)C)C(=O)OCc1ccccc1 (stereo not drawn)	none (no result: BJeLR lethal, PfHsp40 rescue, CCHF vOTU inh)
COC(=O)c1cc(CNC(=O)c2ccc(O)c(Cl)c2)ccc1OC	none
CCc1ccc(C(C)NC(=S)NC2CCCCC2)cc1 (stereo not drawn)	PfHsp40 rescue 82.7 (no result: CCHF vOTU inh)
O=C1C2C(C(=O)N1N=Cc1cc([N+](=O)[O-])c(O)cc1O)C1C=CC2C12CC2 (stereo not drawn)	none (no result: BJeLR lethal, PfHsp40 rescue, CCHF vOTU inh)
O=C(NN=Cc1cc([N+](=O)[O-])ccc1O)C1CC1	RN4220 kill 90 (no result: BJeLR lethal, PfHsp40 rescue, CCHF vOTU inh)
CSc1ccc(S(=O)(=O)NC2CC3CCC2C3)cc1 (stereo not drawn)	PfHsp40 rescue 78
Cc1ccc(NC(=O)CSCC(=O)N2CCN(c3cccc(C(F)(F)F)c3)CC2)cc1	PfHsp40 rescue 41
C=CCC(CC(=O)NCCO)C(=O)NCCOC(=O)C(CC=C)Cc1ccc(F)cc1 (stereo not drawn)	none (no result: BJeLR lethal, PfHsp40 rescue, CCHF vOTU inh)
CC(=O)c1c(N2CCN(c3cccc(Cl)c3)CC2)nc(=S)n(-c2ccccc2)c1C	ugtP null kill 82.7
CC(C)(C)C(=O)/C=c1\[nH]c(=O)/c(=C\c2ccc(F)cc2)s1	none (no result: RN4220 kill, ugtP null kill)
COc1ccc(C(=O)NN=C(C)CC(=O)Nc2ccc3ccccc3c2)c(OC)c1	none (no result: BJeLR lethal, PfHsp40 rescue, CCHF vOTU inh)
CNC(=O)c1c(NC(=O)CS(=O)(=O)c2ccc(Cl)cc2)sc(C)c1C	none
Cc1cc(Cl)ccc1NC(=O)CCC(=O)N/N=C/c1cc([N+](=O)[O-])ccc1O	none (no result: RN4220 kill, ugtP null kill)
Cc1ccccc1N1CCN(C(=O)COc2cc(=O)n(C)c3ccccc23)CC1	none (no result: BJeLR lethal, RN4220 kill, PfHsp40 rescue, ugtP null kill)
CCCCCCCCCCCCCCCCCCNc1ccn(C2OC(COP(=O)(O)OCC3OC(n4cc(F)c(=O)[nH]c4=O)CC3O)C(O)C2O)c(=O)n1 (stereo not drawn)	PfHsp40 rescue 42 (no result: BJeLR lethal, RN4220 kill, ugtP null kill)
COc1ccc(Br)cc1C(=O)NCc1cccnc1	PfHsp40 rescue 34.5
N#CCCN(C(=O)Nc1ccccc1)c1ccccc1	PfHsp40 rescue 66.3
